{"source": "paper PMC12431657", "about": "“Discovery and mechanistic insights of dibenzoylmethane as a broad spectrum inhibitor of coronavirus” (PLOS Pathogens, 2025)", "system": "HCoV-229E", "design": "species or system Huh-7; HTS, protection from HCoV-229E induced cell death, luminescent cell viability (CellCounting-Lite 2.0), inhibition rate", "note": "Read-outs that look alike come from different tables or passages of the source. In all, about 3,300 compounds went through this assay and about 95 (3%) showed an effect of 50% or more. The list comes from a sample in which strong results are over-represented; it also holds similar structures and randomly drawn compounds.", "data": [{"smiles": "C[C@]12CC[C@H](O)C[C@@H]1CC[C@@H]1[C@@H]2CC[C@]2(C)C(=O)CC[C@@H]12", "note": "[Epiandrosterone]", "values": [{"measurement": "229E Inhibition rate", "setting": "24 h, 10 µM; inhibitor", "value": 29.3, "unit": "%"}]}, {"smiles": "C[C@]12CC[C@@H](O)C[C@H]1CC[C@@H]1[C@@H]2CC[C@]2(C)C(=O)CC[C@@H]12", "note": "[Etiocholanolone]", "values": [{"measurement": "229E Inhibition rate", "setting": "24 h, 10 µM; inhibitor", "value": 13.1, "unit": "%"}]}, {"smiles": "C[C@]12CC[C@@H](O)C[C@@H]1CC[C@@H]1[C@@H]2CC[C@]2(C)C(=O)CC[C@@H]12", "note": "[Androsterone]", "values": [{"measurement": "229E Inhibition rate", "setting": "24 h, 10 µM; inhibitor", "value": 52.3, "unit": "%"}]}, {"smiles": "COc1cc2cc(c1Cl)N(C)C(=O)C[C@H](OC(=O)C(C)C)[C@]1(C)O[C@@H]1[C@H](C)[C@@H]1C[C@@](O)(NC(=O)O1)[C@H](OC)/C=C/C=C(\\C)C2", "note": "[Ansamitocin P-3]", "values": [{"measurement": "229E Inhibition rate", "setting": "24 h, 10 µM; inhibitor", "value": 22.8, "unit": "%"}]}, {"smiles": "CN(C)NC(=O)CCC(=O)O", "note": "[Daminozide]", "values": [{"measurement": "229E Inhibition rate", "setting": "24 h, 10 µM; inhibitor", "value": 12.3, "unit": "%"}]}, {"smiles": "NC(=O)Cc1ccccc1", "note": "[2-Phenylacetamide]", "values": [{"measurement": "229E Inhibition rate", "setting": "24 h, 10 µM; inhibitor", "value": 20.1, "unit": "%"}]}, {"smiles": "NC(=O)NCCCC[C@H](N)C(=O)O", "note": "[L-Homocitrulline]", "values": [{"measurement": "229E Inhibition rate", "setting": "24 h, 10 µM; inhibitor", "value": 20.7}]}, {"smiles": "CC(C)(C)[C@]1(O)C[C@@H]2OC(=O)C[C@@]23C(=O)O[C@@H]2OC(=O)[C@H](O)[C@]213", "note": "[Bilobalide]", "values": [{"measurement": "229E Inhibition rate", "setting": "24 h, 10 µM; inhibitor", "value": 54.8, "unit": "%"}]}, {"smiles": "C/C=C/C#CC#C/C=C/c1ccco1", "note": "[Atractylodin]", "values": [{"measurement": "229E Inhibition rate", "setting": "24 h, 10 µM; inhibitor", "value": 10.3, "unit": "%"}]}, {"smiles": "C[C@@H]1CC[C@@]2(OC1)O[C@H]1[C@@H](O)[C@H]3[C@@H]4CC[C@H]5C[C@@H](O[C@@H]6O[C@H](CO)[C@H](O[C@@H]7O[C@H](CO)[C@@H](O)[C@H](O[C@@H]8OC[C@@H](O)[C@H](O)[C@H]8O)[C@H]7O[C@@H]7O[C@H](CO)[C@H](O)[C@H](O[C@@H]8O[C@H](CO)[C@@H](O)[C@H](O)[C@H]8O)[C@H]7O)[C@H](O)[C@H]6O)[C@H](O)C[C@]5(C)[C@H]4CC[C@]3(C)[C@H]1[C@@H]2C", "note": "[Digitonin]", "values": [{"measurement": "229E Inhibition rate", "setting": "24 h post infection, 1 h compound pre-incubation; 10 µM; inhibitor", "value": 13.7, "unit": "%"}]}, {"smiles": "CCN1C[C@]2(C)CC[C@H](OC)[C@@]34C1[C@]1(OCO[C@@]15C[C@H](OC)[C@H]1C[C@]3(O)[C@@H]5[C@H]1OC)[C@@H](OC(C)=O)[C@H]24", "note": "[Deltaline]", "values": [{"measurement": "229E Inhibition rate", "setting": "24 h, 10 µM; inhibitor", "value": 2.6, "unit": "%"}]}, {"smiles": "CN1Cc2c(ccc3c2OCO3)[C@@H]2[C@H]1c1cc3c(cc1C[C@@H]2O)OCO3", "note": "[Chelidonine]", "values": [{"measurement": "229E Inhibition rate", "setting": "24 h, 10 µM; inhibitor", "value": 12.4, "unit": "%"}]}, {"smiles": "CO[C@H]1C[C@H](O[C@H]2CC[C@]3(C)[C@H]4CC[C@]5(C)[C@@H](C6=CC(=O)OC6)CC[C@]5(O)[C@@H]4CC[C@]3(O)C2)O[C@H](C)[C@H]1O[C@@H]1O[C@H](CO)[C@@H](O)[C@H](O)[C@H]1O", "note": "[Periplocin]", "values": [{"measurement": "229E Inhibition rate", "setting": "24 h, 10 µM; inhibitor", "value": 25}]}, {"smiles": "CO[C@@H]1C[C@H](O[C@H]2CC[C@@]3(C)[C@H](CC[C@@]45O[C@@]46CC[C@H](C4=CC(=O)OC4)[C@@]6(C)CC[C@H]35)C2)O[C@H](C)[C@@H]1O", "note": "[Adynerin]", "values": [{"measurement": "229E Inhibition rate", "setting": "24 h, 10 µM; inhibitor", "value": 9.5, "unit": "%"}]}, {"smiles": "C[C@H]1O[C@@H](O[C@H]2CC[C@@]3(C)[C@H](CC[C@@H]4[C@@H]3C[C@@H](O)[C@]3(C)[C@@H](C5=CC(=O)OC5)CC[C@]43O)C2)C[C@H](O)[C@@H]1O[C@H]1C[C@H](O)[C@H](O[C@H]2C[C@H](O)[C@H](O[C@@H]3O[C@H](CO)[C@@H](O)[C@H](O)[C@H]3O)[C@@H](C)O2)[C@@H](C)O1", "note": "[Deslanoside]", "values": [{"measurement": "229E Inhibition rate", "setting": "24 h, 10 µM; inhibitor", "value": 55.1}]}, {"smiles": "CC(C)=CCCC1=CC(=O)c2c(O)ccc(O)c2C1=O", "note": "[Deoxyshikonin]", "values": [{"measurement": "229E Inhibition rate", "setting": "24 h, 10 µM; inhibitor", "value": 9.8, "unit": "%"}]}, {"smiles": "CC1(C)[C@H]2O[C@H]2[C@H]2[C@](C)(O)[C@@H]3CC[C@@H]4[C@@H](O)[C@@]3(C[C@@H](O)[C@@]21O)C[C@@]4(C)O", "note": "[Rhodojaponin III]", "values": [{"measurement": "229E Inhibition rate", "setting": "24 h, 10 µM; inhibitor", "value": 46.8, "unit": "%"}]}, {"smiles": "CC(C)[C@@H]1NC(=O)[C@H](C)OC(=O)[C@@H](C(C)C)NC(=O)[C@@H](C(C)C)OC(=O)[C@H](C(C)C)NC(=O)[C@H](C)OC(=O)[C@@H](C(C)C)NC(=O)[C@@H](C(C)C)OC(=O)[C@H](C(C)C)NC(=O)[C@H](C)OC(=O)[C@@H](C(C)C)NC(=O)[C@@H](C(C)C)OC1=O", "note": "[Valinomycin]", "values": [{"measurement": "229E Inhibition rate", "setting": "24 h, 10 µM; inhibitor", "value": 90.8, "unit": "%"}]}, {"smiles": "COC1=CC(=O)O[C@@H](/C=C/c2ccccc2)C1", "note": "[(+)-Kavain]", "values": [{"measurement": "229E Inhibition rate", "setting": "24 h, 10 µM, inhibitor", "value": 9.8, "unit": "%"}]}, {"smiles": "COC(=O)[C@]12OC[C@]34[C@H]([C@@H](O)[C@@H]1O)[C@@]1(C)CC(=O)C(O)=C(C)[C@@H]1C[C@H]3OC(=O)[C@H](OC(=O)/C=C(\\C)C(C)(C)OC(C)=O)[C@@H]24", "note": "[Bruceantinol]", "values": [{"measurement": "229E Inhibition rate", "setting": "24 h, 10 µM; inhibitor", "value": 0, "unit": "%"}]}]}
